Where “and” joins values, the source holds several entries; their conditions need not be identical. Equal entries are not always repeated. Records with an inconclusive call do not appear. Calls of active or inactive are those of the source. Unless noted, calls follow the shape of the dose curve; as a rule, active = well fitted curve in the direction sought with a large enough effect; inconclusive = small, poorly fitted or top-dose-only effect, or another doubt; inactive = no such curve, though single readings can be large; an effect the other way counts as inactive or inconclusive.
Columns and labels:
[1] = Cell Viability - H-4-II-E (AID 543);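 also: cells exposed to compound for 40 hours; nearly all actives have a fitted effect of over 35% in size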; also: potency is read from the fitted curve at half-maximal effect
Method in brief: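 qHTS, rat hepatoma H-4-II-E, 1500 cells/well; 40 hr compound exposure, 37 °C; CellTiter-Glo ATP luminescence after 20 min RT; AC50 by standard Hill fit.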

[2] = Cell Viability - LYMP2-017 (AID 972);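 also: cells exposed to compound for 24 hours at 37 °C; nearly all actives have a fitted effect of over 55% in size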; also: potency is read from the fitted curve at half-maximal effect; as to activity change, negative = cytotoxicity: % is scaled to controls: 0 for no effect and ±100 for the full control effect
Method in brief: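 Luminescent ATP read-out (CellTiter-Glo, 30 min RT) reports viable cell number. Cells: human lymphoblastoid line, 2500 per well, 5 hr preincubation, 24 hr compound exposure at 37 C. AC50 is derived from qHTS concentration-response data using the standard Hill model.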

[3] = Cell Viability - LYMP2-018 (AID 985);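 also: plate controls were DMSO only for no effect and tetraoctylammonium bromide at 92 µM for full effect; nearly all actives have a fitted effect of over 50% in size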
Method in brief: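 2500 cells/well; 5 hr 37 C; cmpd 24 hr 37 C, complete medium; CellTiter-Glo 30 min RT; luminescence. Tetraoctylammonium bromide positive control. AC50 via Hill fit.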

[4] = Cell Viability - LYMP2-020 (AID 986);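 also: cells exposed to compound for 24 h at 37 °C; plate controls were DMSO only for no effect and tetraoctylammonium bromide at 92 µM for full effect; nearly all actives have a fitted effect of over 55% in size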
Method in brief: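 qHTS, 2500 cells/well; 5 hr then 24 hr compound exposure, 37 C; CellTiter-Glo luminescence after 30 min RT; ATP decrease taken as cytotoxicity; AC50 via Hill equation; tetraoctylammonium bromide positive control.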

[5] = target: Estrogen receptor (Homo sapiens) (UniProt P03372); assay: qHTS assay for small molecule agonists of estrogen receptor alpha signaling (AID 588514; calls by dose curve;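 also: 0% = vehicle only and 100% = reference agonist; nearly all actives have a fitted effect of over 70% in size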)
Chain of Estrogen receptor (Homo sapiens) (P03372 whole entry, looked up): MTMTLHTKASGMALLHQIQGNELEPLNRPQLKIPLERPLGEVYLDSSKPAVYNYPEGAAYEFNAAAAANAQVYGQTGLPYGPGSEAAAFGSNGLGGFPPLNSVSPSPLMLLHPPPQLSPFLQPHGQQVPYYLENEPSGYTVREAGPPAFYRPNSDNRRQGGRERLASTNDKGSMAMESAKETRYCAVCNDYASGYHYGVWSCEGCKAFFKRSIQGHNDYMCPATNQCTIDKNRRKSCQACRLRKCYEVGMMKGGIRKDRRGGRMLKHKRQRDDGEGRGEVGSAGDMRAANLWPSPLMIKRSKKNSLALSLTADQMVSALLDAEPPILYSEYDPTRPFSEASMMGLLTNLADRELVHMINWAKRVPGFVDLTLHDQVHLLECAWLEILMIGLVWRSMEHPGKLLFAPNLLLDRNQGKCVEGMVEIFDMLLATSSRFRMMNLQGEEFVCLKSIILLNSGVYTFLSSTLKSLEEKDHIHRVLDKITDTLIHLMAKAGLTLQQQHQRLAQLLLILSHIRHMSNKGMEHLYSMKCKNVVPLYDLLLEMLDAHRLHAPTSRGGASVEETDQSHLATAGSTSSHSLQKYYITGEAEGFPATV
Method in brief: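 Read-out: CCF4 fluorescence from a beta-lactamase reporter in ER-alpha-UAS-bla HEK 293 cells after 18 hrs of compound exposure at 37 C. Normalized to 20 nM 17-beta-estradiol (100%) and DMSO (0%).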

[6] = target: Glucocorticoid receptor (Homo sapiens) (UniProt P04150); assay: qHTS assay for small molecule antagonists of glucocorticoid receptor signaling (AID 588533; active = well fitted inhibition curve with a large enough effect in the signal ratio, with a control signal flat, not every such curve was filed as active; the % refers to the signal ratio;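 also: cells stimulated with 2 nM dexamethasone as agonist; % is scaled to controls: 0 for no effect and ±100 for the full control effect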)
Chain of Glucocorticoid receptor (Homo sapiens) (P04150 whole entry, looked up): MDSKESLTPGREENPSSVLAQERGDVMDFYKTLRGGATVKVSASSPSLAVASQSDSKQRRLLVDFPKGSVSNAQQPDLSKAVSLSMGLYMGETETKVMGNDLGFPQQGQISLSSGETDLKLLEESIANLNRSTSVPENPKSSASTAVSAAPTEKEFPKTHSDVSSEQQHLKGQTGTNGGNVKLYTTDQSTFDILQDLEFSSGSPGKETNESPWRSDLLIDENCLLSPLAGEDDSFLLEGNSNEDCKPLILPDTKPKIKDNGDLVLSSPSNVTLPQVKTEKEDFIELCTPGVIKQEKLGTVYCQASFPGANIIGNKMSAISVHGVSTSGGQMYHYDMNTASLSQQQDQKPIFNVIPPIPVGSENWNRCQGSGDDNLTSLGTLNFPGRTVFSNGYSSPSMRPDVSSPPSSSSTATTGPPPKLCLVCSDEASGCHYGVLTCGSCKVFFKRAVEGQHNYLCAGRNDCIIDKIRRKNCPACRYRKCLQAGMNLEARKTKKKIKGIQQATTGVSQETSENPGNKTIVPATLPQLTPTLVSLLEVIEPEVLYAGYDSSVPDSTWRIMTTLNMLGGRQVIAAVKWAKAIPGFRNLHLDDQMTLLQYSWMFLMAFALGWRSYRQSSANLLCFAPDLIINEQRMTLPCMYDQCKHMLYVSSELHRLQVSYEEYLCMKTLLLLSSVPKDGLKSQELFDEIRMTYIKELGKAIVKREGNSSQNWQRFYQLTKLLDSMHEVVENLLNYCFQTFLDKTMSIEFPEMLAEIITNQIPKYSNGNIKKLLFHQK
Method in brief: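 Antagonist-mode qHTS: compound titrations added to GRE-bla HeLa cells, then dexamethasone 2 nM final; 18 h, 37 C. CCF4 FRET fluorescence normalized to dexamethasone and DMSO; IC50 from Hill fit.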

[7] = target: Peroxisome proliferator-activated receptor gamma (Homo sapiens) (UniProt P37231); assay: qHTS assay for small molecule antagonists of peroxisome proliferator-activated receptor gamma signaling (AID 588537; active = well fitted inhibition curve with a large enough effect in the signal ratio, with a control signal flat, not every such curve was filed as active; the % refers to the signal ratio;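 also: reporter cells co-stimulated with 50 nM rosiglitazone agonist during compound treatment; % of control where 0% means no effect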)
Chain of Peroxisome proliferator-activated receptor gamma (Homo sapiens) (P37231 whole entry, looked up): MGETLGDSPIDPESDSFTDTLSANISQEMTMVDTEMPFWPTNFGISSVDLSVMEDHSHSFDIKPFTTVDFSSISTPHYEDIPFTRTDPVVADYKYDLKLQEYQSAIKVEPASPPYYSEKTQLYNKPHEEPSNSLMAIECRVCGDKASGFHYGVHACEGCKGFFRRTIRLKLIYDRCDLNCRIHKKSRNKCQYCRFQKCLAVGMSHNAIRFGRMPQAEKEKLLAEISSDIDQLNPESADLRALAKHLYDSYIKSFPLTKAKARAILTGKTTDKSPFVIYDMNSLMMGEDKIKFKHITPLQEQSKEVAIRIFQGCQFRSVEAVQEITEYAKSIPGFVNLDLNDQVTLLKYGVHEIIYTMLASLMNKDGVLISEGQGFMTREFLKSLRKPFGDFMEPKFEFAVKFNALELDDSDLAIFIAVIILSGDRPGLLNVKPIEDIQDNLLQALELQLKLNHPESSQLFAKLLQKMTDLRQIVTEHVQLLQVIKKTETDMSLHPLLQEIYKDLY
Method in brief: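 Cell-based beta-lactamase assay; GW9662 served as the antagonist control. Stimulation used rosiglitazone, final 50 nM, 16 h, 37 C.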

[8] = target: Retinoic acid receptor RXR-alpha (Homo sapiens) (UniProt P19793); assay: qHTS assay for small molecule agonists of retinoid X receptor alpha signaling (AID 588544; calls by dose curve;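 also: 0% = DMSO basal wells and 100% = reference agonist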)
Chain of Retinoic acid receptor RXR-alpha (Homo sapiens) (P19793 whole entry, looked up): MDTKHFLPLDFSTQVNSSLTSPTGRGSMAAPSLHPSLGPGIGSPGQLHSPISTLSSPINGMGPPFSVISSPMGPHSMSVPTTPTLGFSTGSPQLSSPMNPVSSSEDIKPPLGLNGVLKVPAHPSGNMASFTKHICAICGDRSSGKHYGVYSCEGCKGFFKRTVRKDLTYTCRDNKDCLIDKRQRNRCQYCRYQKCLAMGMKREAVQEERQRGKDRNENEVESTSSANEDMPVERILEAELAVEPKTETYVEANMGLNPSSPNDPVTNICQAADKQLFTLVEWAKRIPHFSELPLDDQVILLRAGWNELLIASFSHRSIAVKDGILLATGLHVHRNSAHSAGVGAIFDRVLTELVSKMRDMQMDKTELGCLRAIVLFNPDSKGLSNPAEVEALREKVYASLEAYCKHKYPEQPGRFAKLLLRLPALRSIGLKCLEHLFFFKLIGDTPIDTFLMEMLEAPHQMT

[9] = qHTS assay for cell viability of the p53RE-bla HCT-116 cell line (AID 743292); also: % is scaled to controls: 0 for no effect and ±100 for the full control effect; nearly all actives have a fitted effect of over 55% in size
Method in brief: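 Quantitative high-throughput format: compounds in DMSO were pinned onto p53RE-bla HCT-116 cells (4,000/well) and incubated 16 h at 37 C. Total intracellular ATP, read by CellTiter-Glo luminescence, reflects viable cell number.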

[10] = Cell Viability - N2a (AID 540); conditions: N2a mouse neuroblastoma cell viability; activity change, negative = cytotoxicity: at 92.2 µM (top of the series); also: nearly all actives have a fitted effect of over 45% in size; also: potency is read from the fitted curve at half-maximal effect;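 as to activity change, negative = cytotoxicity: plate controls were DMSO alone for no effect and tamoxifen control for full effect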
Method in brief: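 N2a mouse neuroblastoma, 1500 cells/well, 5 hr settle; compound 40 hr, 37 °C; CellTiter-Glo 20 min RT; luminescence; Hill-fit AC50.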

[11] = qHTS assay for cell viability of HEK293 cells (AID 743288); conditions: ATP luminescence (CellTiter-Glo), 18 h; max response: stronger effect = lower value; also: % is scaled to controls: 0 for no effect and ±100 for the full control effect; nearly all actives have a fitted effect of over 50% in size
Method in brief: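 ATP luminescence (CellTiter-Glo) reports metabolically competent cell number after parental HEK293 cells, 2,000/well, were treated with DMSO-dissolved compounds for 18 h at 37 C; reagent incubation 30 min, room temperature.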

[12] = MultiTox-Fluor Cytotoxicity Assay - LYMP1-001 - Live Cells (AID 947);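 also: 0% = DMSO only and full inhibition = tetraoctylammonium bromide control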
[13] = target: Bile acid receptor (Homo sapiens) (UniProt Q96RI1); assay: qHTS assay for small molecule antagonists of farnesoid X receptor signaling (AID 588526; calls by dose curve; also: % is scaled to controls: 0 for no effect and ±100 for the full control effect)
Chain of Bile acid receptor (Homo sapiens) (Q96RI1 whole entry, looked up): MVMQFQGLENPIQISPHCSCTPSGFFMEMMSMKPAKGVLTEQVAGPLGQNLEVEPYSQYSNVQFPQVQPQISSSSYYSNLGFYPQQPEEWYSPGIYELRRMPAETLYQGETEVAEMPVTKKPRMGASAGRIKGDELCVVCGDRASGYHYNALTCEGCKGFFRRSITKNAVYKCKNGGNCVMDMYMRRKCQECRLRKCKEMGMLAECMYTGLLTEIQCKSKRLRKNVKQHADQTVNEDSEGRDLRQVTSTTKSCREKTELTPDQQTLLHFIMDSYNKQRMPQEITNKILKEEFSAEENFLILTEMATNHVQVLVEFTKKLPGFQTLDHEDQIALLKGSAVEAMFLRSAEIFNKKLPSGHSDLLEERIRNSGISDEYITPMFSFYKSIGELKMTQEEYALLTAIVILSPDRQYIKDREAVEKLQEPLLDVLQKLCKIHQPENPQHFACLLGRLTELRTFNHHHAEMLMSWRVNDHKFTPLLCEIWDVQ
Method in brief: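 Beta-lactamase reporter antagonist mode: HEK293T FXR-UAS-bla cells, titrated compound, CDCA stimulation, 16 h 37 C, CCF4 dye 2 h RT. Data normalized to CDCA 50 uM and DMSO; Hill-fit IC50.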

[14] = target: Peroxisome proliferator-activated receptor delta (Homo sapiens) (UniProt Q03181); assay: qHTS assay for small molecule antagonists of peroxisome proliferator-activated receptor delta signaling (AID 588535; active = well fitted inhibition curve with a large enough effect in the signal ratio, with a control signal flat, not every such curve was filed as active; the % refers to the signal ratio)
Chain of Peroxisome proliferator-activated receptor delta (Homo sapiens) (Q03181 whole entry, looked up): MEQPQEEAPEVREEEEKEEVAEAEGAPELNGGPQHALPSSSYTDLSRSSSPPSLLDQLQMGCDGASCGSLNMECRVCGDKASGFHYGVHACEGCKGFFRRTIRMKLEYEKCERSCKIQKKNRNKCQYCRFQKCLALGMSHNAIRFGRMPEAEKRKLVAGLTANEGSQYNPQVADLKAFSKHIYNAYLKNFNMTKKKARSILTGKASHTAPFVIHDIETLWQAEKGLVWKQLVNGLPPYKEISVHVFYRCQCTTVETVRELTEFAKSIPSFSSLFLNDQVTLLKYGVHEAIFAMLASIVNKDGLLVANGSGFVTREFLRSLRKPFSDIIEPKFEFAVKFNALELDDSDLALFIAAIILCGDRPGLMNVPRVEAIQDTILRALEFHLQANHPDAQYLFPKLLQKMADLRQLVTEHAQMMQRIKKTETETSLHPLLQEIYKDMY
Method in brief: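 Antagonist-mode qHTS using GeneBLAzer PPAR-delta-UAS-bla HEK293T cells; compound exposure 18 hrs at 37 C over a titration. Ratiometric CCF4 fluorescence at 460/530 nm; concentration-response points fitted to the Hill equation.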

[15] = qHTS assay to identify small molecules that stimulate interleukin-8 (IL-8) secretion (AID 651758; active = well fitted activation curve with a large enough effect in the signal ratio; the % refers to the signal ratio; also: potency is read from the fitted curve at half-maximal effect; as to activation: 0% is about no effect)
Method in brief: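 Secreted IL-8 measured homogeneously by TR-FRET (two labelled anti-IL-8 antibodies, 1-3 h at room temperature) after a 16 h, 37 C compound treatment of THP-1 cells at 2000 cells/well.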

CC(C)S
inactive: Potency [1] | Potency [2] | Potency [3] | Potency [4] | Potency [5] | Potency [6] | Potency [7] | Potency [8] | Potency [9]

Brc1ccc(-c2ccccc2)cc1
inactive: activity change, negative = cytotoxicity [10] -19.3% | Potency [2] | Potency [3] | Potency [4] | Potency [6]

Nc1cc([N+](=O)[O-])ccc1O
inactive: Potency [1] | Potency [3] | Potency [6] | Potency [7] | Potency [8] | max response [11] 11.2% and -4.43% | Potency [9]

Brc1cc(Oc2cc(Br)c(Br)c(Br)c2Br)c(Br)c(Br)c1Br
inactive: activity change, negative = cytotoxicity [10] -25% | Potency [12] | Potency [2] | Potency [6] | Potency [7] | Potency [8] | Potency [9]

CCCCC(CC)COCCCN (stereo not given)
inactive: Potency [12] | Potency [4] | Potency [5] | Potency [13] | outcome [14] | Potency [8] | Potency [9]

Oc1cc(Cl)cc(Cl)c1Cl
active: Potency [10] 31.6 µM
inactive: Potency [1] | Potency [3] | Potency [5] | Potency [8] | max response [11] -4.35% | Potency [9]

CC(C)COC(=O)COc1cc(Cl)c(Cl)cc1Cl
inactive: activity change, negative = cytotoxicity [10] 8.53% | Potency [1] | Potency [2] | Potency [3] | Potency [5] | Potency [7] | Potency [8] | Potency [15] | max response [11] 6.88%

CC1=C(/C=C/C(C)=C/C=C/C(C)=C/C=O)C(C)(C)CCC1
active: Potency [10] 31.6 µM | Potency [1] 25.1 µM | Potency [2] 39.8 µM | Potency [15] 0.422 µM

S=C(NC1CCCCC1)NC1CCCCC1
inactive: Potency [12] | Potency [3] | Potency [4] | Potency [5] | Potency [7] | Potency [8] | max response [11] -15.2% | Potency [9]

CC(C)(C)C(=O)C1C(=O)c2ccccc2C1=O
inactive: Potency [3] | Potency [5] | Potency [15] | max response [11] -22.9%
active: activity change, negative = cytotoxicity [10] -83%

Nc1cc(C(=O)O)c(O)c(S(=O)(=O)O)c1
inactive: activity change, negative = cytotoxicity [10] -4.5% | Potency [1] | Potency [2] | Potency [3] | Potency [6] | Potency [8] | Potency [9]

Reference: PubChem BioAssay (NCATS)
